The sample as a whole holds a higher share of hits than the screen did.
Methyltransferases: Primary Screen for Target Class Profiling of Small Molecule Inhibitors of Methyltransferases. AID 1745853, 2022. calls only at 40 µM. actives 3.9% (n = 25,000). purified enzyme, MTase-Glo SAH luminescence; active compounds read low; call rule not given here
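Each enzyme was assayed with SAM and its substrate. SAH formation detected by MTase-Glo luminescence; single-point 40 uM screen[…].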
Large screens that a line does not name were inactive.

CC(C)Oc1ccc(CN2C(=O)c3nc4ccccc4n3CC2(C)C(=O)NC2CCCC2)cc1 (configuration not stated)	none
O=C(CCc1nnc2n(Cc3ccc(F)cc3)c(=O)c3ccccc3n12)N1CCN(C2CCCCC2)CC1	none
COc1cccc(-n2nc(C(=O)O)cc2-c2ccc(C3CCCCC3)c(Cl)c2)c1	Methyltransferases active
COc1cc(/C=C/C(=O)OCC2OC(OC3(CO)OC(CO)C(O)C3O)C(O)C(O)C2O)ccc1O (configuration not stated)	Methyltransferases active
COc1cc2c(=O)[nH]c3c(C(=O)NCc4ccc5c(c4)OCO5)sc(=S)n3c2cc1OC	none
CC1(C(=O)NCc2ccccc2)Cn2c(ccc2-c2ccco2)C(=O)N1c1ccc(F)cc1 (configuration not stated)	none
O=C(Cn1c(=O)c2ccc(Cl)cc2n2nncc12)NCc1ccc(F)cc1	none
C=C(C)C(=O)OC1CC2(C)OC(=CC2=O)C(=C)CC2OC(=O)C(=C)C12 (configuration not stated)	none
CCCn1c(=O)c2ccc(C(=O)NC(C)C)cc2n2c(SCc3ccc(C)cc3)nnc12	none
CCCn1c(=O)c2cc(F)ccc2n2c(SCC(=O)Nc3ccc(C)cc3)nnc12	none
CCCn1c(=O)c2cc(F)ccc2n2c(SCc3cccc(C)c3)nnc12	none
Cc1cc(C)cc(Nc2nc(C)cc(=O)n2CC(=O)Nc2cccc(C(F)(F)F)c2)c1	none
NC(Cc1c[nH]c2ccccc12)C(=O)O (configuration not stated)	none
CCCCN(CC)CCN1C(=O)c2ccc(-c3ccco3)n2CC1(C)C(=O)NC1CCCCC1 (configuration not stated)	none
COc1cccc(N2CCN(C(=O)CCc3nnc4n(Cc5ccccc5)c(=O)c5ccccc5n34)CC2)c1	none
CC1CCN(C(c2ccc(F)cc2)c2ccc(C(C)C(=O)O)cc2-c2ccc(C(F)(F)F)cc2)CC1 (configuration not stated)	Methyltransferases active
COCCCNC(=O)C1(C)Cn2nc(-c3ccccc3)cc2C(=O)N1c1cccc(C)c1C (configuration not stated)	none
CCOC(=O)c1cc2n(n1)CC(C)(C(=O)NCCC(C)C)N(c1ccc(C)c(C)c1)C2=O (configuration not stated)	none
NS(=O)(=O)c1cccc2c1c([N+](=O)[O-])cc1nc(O)c(O)nc12	Methyltransferases active
CCCN1C(=O)c2c(C(=O)NCc3ccc(OC)cc3OC)ncn2CC1(C)C(=O)NC1CCCC1 (configuration not stated)	none
CCCCN1C(=O)c2cc(C(=O)Nc3ccccc3Br)nn2CC1(C)C(=O)NC1CCCC1 (configuration not stated)	none
CCn1nc(CNC(=O)c2c(F)cccc2Cl)c2ccccc21	none
COc1ccc(CCNC(=O)c2cc3n(n2)CC(C)(C(=O)NC2CCCC2)N(C)C3=O)c(OC)c1 (configuration not stated)	none
CCCn1c(=O)c2ccc(C(=O)NC3CCCC3)cc2n2c(=O)n(Cc3cccc(Cl)c3)nc12	none
O=C(O)/C=C/c1ccc(-c2ccc(O)c(C34CC5CC(CC(C5)C3)C4)c2)cc1	Methyltransferases active
Cc1ccc(N2C(=O)CSc3c(c4ccccc4n3C)C2C(=O)NCc2ccccc2)cc1C (configuration not stated)	none
Cn1ccc2cc3c(cc21)CCN3C(=O)Nc1cccnc1	Methyltransferases active
C[S+](CC[C@H](N)C(=O)[O-])C[C@H]1O[C@@H](n2cnc3c(N)ncnc32)[C@H](O)[C@@H]1O (some centres not stated)	none
CCCC1c2ccc(C)n2CCN1C(=O)Nc1ccc(OC)cc1OC (configuration not stated)	none
CCCn1c(=O)c2ccc(C(=O)NCC(C)C)cc2n2c(=O)n(CC(=O)N(C)c3ccccc3)nc12	none
COCCCN1C(=O)CSc2c(c3ccccc3n2C)C1C(=O)NCc1ccc(F)cc1 (configuration not stated)	none
Cc1nc([C@](C)(O)CO)sc1-c1cnc(N)c(O[C@H](C)c2cc(F)ccc2-n2nccn2)c1	Methyltransferases active
Cn1c(=O)c2ccc(C(=O)NC3CCCC3)cc2n2c(=O)n(CC(=O)c3ccc(Cl)cc3)nc12	none
O=C(O)CCc1nccc2c1[nH]c1ccccc12	none
CCCCN1C(=O)c2cc(C(=O)NCc3cccs3)nn2CC1(C)C(=O)NC1CCCC1 (configuration not stated)	none
CCOC(=O)c1cc2n(n1)CC(C)(C(=O)NCc1ccc(F)cc1)N(Cc1ccc(F)cc1)C2=O (configuration not stated)	none
COc1ccc2cc(CNc3ccc(C)cc3)c(=O)n(CC(=O)Nc3cccc(C(F)(F)F)c3)c2c1	Methyltransferases active
CC(C)CCNC(=O)C1(C)Cn2c(cc3ccccc32)C(=O)N1CCc1ccc(Cl)cc1 (configuration not stated)	none
CSc1cccc(NC(=O)c2cc3n(n2)CC(C)(C(=O)NC2CCCCCC2)N(C)C3=O)c1 (configuration not stated)	none
COc1ccc2cc3n(c2c1)CC(C)(C(=O)NCCCN1CC(C)CC(C)C1)N(C1CCCCC1)C3=O (configuration not stated)	none
Cc1cc(C)c(NS(=O)(=O)c2ccc3[nH]c4c(c3c2)CCCC4)c(C)c1	none
Cc1cccc(NC(=O)Cn2c(=O)oc3cc(S(=O)(=O)NCc4ccccc4)ccc32)c1C	none
C=C1C(=O)O[C@@H]2/C=C(\CO)CC/C=C(/C=O)C[C@H](O)[C@@H]12	Methyltransferases active
CN1C(=O)c2cc(C(=O)NCCc3ccccc3Cl)nn2CC1(C)C(=O)NCc1ccccc1 (configuration not stated)	none
COC(=O)Nc1nc2ccc(C(=O)c3cccs3)cc2[nH]1	none
CCS(=O)(=O)N1CCN(c2ccc(Nc3ncc(C(N)=O)c(NC4CC4)n3)cc2)CC1	Methyltransferases active
O=C(CCn1ccc2cc(S(=O)(=O)N3CCCCC3)ccc21)NCc1ccc2c(c1)OCO2	none
O=C(CCc1nnc2n(Cc3ccccc3)c(=O)c3ccccc3n12)N1CCN(c2cccc(Cl)c2)CC1	none
C[C@@H]1O[C@@H](O[C@H]2[C@H](O[C@H]3[C@H](O[C@H]4CC[C@@]5(C)C(CC[C@]6(C)C5CC=C5[C@@H]7CC(C)(C)C[C@@H](O)[C@]7(C)CC[C@]56C)[C@@]4(C)CO)O[C@H](C(=O)O)[C@@H](O)[C@@H]3O)O[C@H](CO)[C@H](O)[C@@H]2O)[C@H](O)[C@H](O)[C@H]1O (some centres not stated)	none
CCCN1C(=O)c2cc3ccccc3n2CC1(C)C(=O)NC1CCCCCC1 (configuration not stated)	none
CCCN1C(=O)c2cc(-c3ccccc3)nn2CC1(C)C(=O)NCc1ccccc1OC (configuration not stated)	none
CCN1C(=O)c2cc3ccccc3n2CC1(C)C(=O)NCC(=O)NCc1ccc(OC)cc1 (configuration not stated)	none
N=C(N)SCCN	Methyltransferases active
CCc1cc2c(cc3n2CC(C)(C(=O)NC2CCC(C)CC2)N(Cc2cccc(OC)c2)C3=O)s1 (configuration not stated)	none
O=C(CCCc1nnc2n3nc(-c4ccccc4)nc3c3ccccc3n12)N1CCN(c2ccccc2F)CC1	none
COc1cc(/C=C/C(=O)O[C@H]2[C@H](O)[C@@H](CO)O[C@@]2(CO)O[C@H]2O[C@H](COC(=O)c3ccc(O)cc3)[C@@H](O)[C@H](O)[C@H]2O)cc(OC)c1OC	none
Cn1c(=O)c2ccc(C(=O)NC3CCCC3)cc2n2c(SCc3cccc(F)c3)nnc12	none
CCCC(=O)N(c1ccc(OCC)cc1)S(=O)(=O)c1ccc2c(c1)n(C)c(=O)n2C	none
C=CC(C)(O)CC/C=C(\C)COC1O[C@H](CO)[C@@H](O)[C@H](O)[C@H]1O (some centres not stated)	Methyltransferases active
